Results as given in article PMC8384837, “Expanding the binding specificity for RNA recognition by a PUF domain”.

What follows are sequences tested against PUM1 PUF domain R3-SRV (Homo sapiens, UniProt Q14671 828-1176, C935S;Q939V) (assay: yeast three-hybrid, YBZ-1, SC-Leu-His + 0.5 mM 3-AT, 4 days). Details: tags: N-Gal4 AD-HA kept; label: inside an RPR1-promoter hybrid RNA with tandem MS2 sites; ssRNA.
In short: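 Each repeat of the Pumilio-1 PUF domain was randomized at its three base-contacting residues, and these libraries were co-expressed from a centromeric plasmid with matching RNA elements in strain YBZ-1. After four days on SC-Leu (input) or SC-Leu-His + 0.5 mM 3-AT (selection), the repeat regions were PCR-amplified and Illumina-sequenced. The interaction score compares variant frequency between input and selection as a log change, computed in log2 with a pseudocount of 1 for absent variants.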

Sequence | binding signal
GGCUAGAACUAGUGGAUCCCCCGGCGCCCGGCGGCUCGAGCCCGGGUAAGUGUAAAUAGUCUGCAUGCCGCCGGGCGCCAUGCCUGCAGGUCGACUCUAGAAAACAUG | 3.25 log2 enrichment (interaction score)
GGCUAGAACUAGUGGAUCCCCCGGCGCCCGGCGGCUCGAGCCCGGGUAAGUGUAAGUAGUCUGCAUGCCGCCGGGCGCCAUGCCUGCAGGUCGACUCUAGAAAACAUG | 1.79 log2 enrichment (interaction score)
GGCUAGAACUAGUGGAUCCCCCGGCGCCCGGCGGCUCGAGCCCGGGUAAGUGUAAUUAGUCUGCAUGCCGCCGGGCGCCAUGCCUGCAGGUCGACUCUAGAAAACAUG | 2.15 log2 enrichment (interaction score)
